Sa RN4220 lethal – growth inhibition of S. aureus RN4220, primary screen, OD600 | inhibition, % (concentration not given with the values) | hit rate 0.33% among 330,000 | AID 1259311, 2017 | 16 h; in the data active means inhibition above about 85%
PfHsp40 rescue – rescue of yeast from PfHsp40 toxicity, primary screen, S. cerevisiae, ATP luminescence. S. cerevisiae expressing PfHsp40, growth rescue. growth rescue, % at 12.5 µM. hit rate 0.68% among 340,000. AID 504582, 2011; in the data active means growth rescue above about 28%, passing the limit was not always enough;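 further: yeast W303a lacking pdr1 and pdr3 grown in galactose medium; growth measured after three days at 30 °C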
ugtP null kill – growth inhibition of ugtP-null S. aureus, primary screen, RN4220 ugtP deletion, OD600; 16 h; growth inhibition, % (no concentration beside the values); hit rate 0.54% among 330,000; in the data active means growth inhibition above about 68%
PrP 5UTR inh – inhibition of PrP 5' UTR reporter expression. cell-based PrP 5' UTR mRNA reporter, plate reader. inhibition, % (concentration not given with the values). hit rate 0.35% among 340,000. AID 488862, 2010; in the data active means inhibition above about 52%
BJeLR viability – MLPCN primary cell-based screen for lethality selective to Ras in HRASV12 cells | BJeLR (HRASV12) viability, CellTiter-Glo ATP luminescence, 48 h | inhibition, % (concentration not given with the values) | hit rate 0.17% among 300,000; in the data active means inhibition above about 50%
Yp Topo-I inh – Yersinia pestis topoisomerase I inhibitors, primary screen, biochemical, cleavage product accumulation, plate reader, single point | DNA topoisomerase I (Yersinia pestis CO92) | Y. pestis Topo-I cleavage product accumulation | activity, % at 10 µM | hit rate 0.064% among 360,000 | AID 504884, 2011; in the data active means activity above about 50%, passing the limit was not always enough
Of the large screens only hits and unclear results are named; the others gave an inactive call; ! = not confirmed by another sample. Rows were chosen to be rich in hits. Some 1.4% of all compounds tested hit in one or more screens of this group.

COc1cccc(N2CCN(c3nc(-c4ccccc4C)cc(=O)[nH]3)CC2)c1	PfHsp40 rescue 108
NC(N)=NN=Cc1ccc(OCc2ccc(Cl)cc2)cc1	Sa RN4220 lethal 100, ugtP null kill 100 (no result: PfHsp40 rescue, PrP 5UTR inh, BJeLR viability, Yp Topo-I inh)
CCN1CCN(c2ccc(S(=O)(=O)N3CCOCC3)cc2NC(=O)C(C)Oc2cccc(Cl)c2)CC1 (stereo not drawn)	none
C#CCNC(=O)C1=CC(c2ccccc2)C(CCCO)C(OCC)O1 (stereo not drawn)	none (no result: PfHsp40 rescue, PrP 5UTR inh, BJeLR viability, Yp Topo-I inh)
O=C(O)CN1C(=O)/C(=C\c2cn(-c3ccccc3)nc2-c2ccccc2)SC1=S	none (no result: Sa RN4220 lethal, ugtP null kill)
CC(Oc1ccc(Cl)cc1Cl)C(=O)NC(=S)N1CCc2ccccc21 (stereo not drawn)	Sa RN4220 lethal 99.0, ugtP null kill 98.4
CCOC(=O)N1C(=O)C2(CCCCC2)N(c2ccccc2Cl)C1=S	PfHsp40 rescue 284
CCOC(=O)COc1ccccc1C=NO	none (no result: PfHsp40 rescue, PrP 5UTR inh, BJeLR viability, Yp Topo-I inh)
CC(C)C1C=C(C(=O)O)OC(OCc2ccc(CO)cc2)C1 (stereo not drawn)	none (no result: PfHsp40 rescue, PrP 5UTR inh, BJeLR viability, Yp Topo-I inh)
Nc1nonc1C(=O)NN=Cc1cc(Br)ccc1O	none (no result: PfHsp40 rescue, PrP 5UTR inh, BJeLR viability, Yp Topo-I inh)
Cc1cc(C(=O)Nc2nc(-c3ccccn3)cs2)ccc1[N+](=O)[O-]	PfHsp40 rescue 73
COc1ccc(COC(=O)C2CCN(S(=O)(=O)c3cccs3)CC2)cc1	none
CC=CC(=O)Nc1cccc(C2=NOC3(C2)CC(C(N)=O)N(C(=O)C=CC)C3)c1 (stereo not drawn)	none (no result: PfHsp40 rescue, PrP 5UTR inh, BJeLR viability, Yp Topo-I inh)
CCCCC=CC(NC(=O)c1ccc(C(=O)OC)cc1)c1ccccc1 (stereo not drawn)	none (no result: PfHsp40 rescue, PrP 5UTR inh, BJeLR viability, Yp Topo-I inh)
CC1CC=CC2C1C(=O)N(Cc1ccccc1)C2c1ccc2ccccc2c1Br (stereo not drawn)	Sa RN4220 lethal 88, ugtP null kill 97 (no result: PfHsp40 rescue, PrP 5UTR inh, BJeLR viability, Yp Topo-I inh)
O=C(NCc1ccccn1)C(=O)NCC1OCCN1S(=O)(=O)c1ccc([N+](=O)[O-])cc1 (stereo not drawn)	PfHsp40 rescue 106.8
O=NN(CCc1ccncc1)c1ccc(OCc2ccccc2)cc1	PfHsp40 rescue 388
CC1c2cccc(O)c2C(O)=C2C(=O)C3(O)C(O)=C(C(N)=O)C(=O)C(N(C)C)C3C(O)C21 (stereo not drawn)	Sa RN4220 lethal 98, ugtP null kill 100 (no result: PfHsp40 rescue, PrP 5UTR inh, BJeLR viability, Yp Topo-I inh)
CCCNC(=O)CC(NS(=O)(=O)c1ccc(Cl)cc1)c1ccco1 (stereo not drawn)	PfHsp40 rescue 124
O=C(NCCCn1ccnc1)Nc1ccc(Cl)c(Cl)c1	PfHsp40 rescue 46
O=c1c(OC2OC(CO)C(O)C(O)C2O)c(-c2ccc(O)cc2)oc2cc(O)cc(O)c12 (stereo not drawn)	none (no result: PfHsp40 rescue, PrP 5UTR inh, BJeLR viability, Yp Topo-I inh)
CC1c2cccc(O)c2C(O)=C2C(=O)[C@]3(O)C(O)=C(C(N)=O)C(=O)C(N(C)C)C3C(O)C21 (stereo partly drawn)	Sa RN4220 lethal 100, ugtP null kill 99 (no result: PfHsp40 rescue, PrP 5UTR inh, BJeLR viability, Yp Topo-I inh)
CCN1C(=O)C2C(c3ccc(C)cc3)N3C(=O)N(c4ccccc4)C(=O)[C@@]3(Cc3ccccc3)C2C1=O (stereo partly drawn)	none (no result: PfHsp40 rescue, PrP 5UTR inh, BJeLR viability, Yp Topo-I inh)
CCOc1cc(/C=C2\CN(CC)C/C(=C\c3ccc(O)c(OCC)c3)C2=O)ccc1O	BJeLR viability 57
Cc1ccc(C(=O)NN=Cc2ccc([N+](=O)[O-])s2)cn1	ugtP null kill 88 (no result: PfHsp40 rescue, PrP 5UTR inh, BJeLR viability, Yp Topo-I inh)
CC(=O)Oc1ccc2ccccc2c1C(NC(=O)Cc1ccccc1)c1ccc(Cl)cc1 (stereo not drawn)	PfHsp40 rescue 40
CCc1ccc2c(c1)/C(=C/C(=O)c1cccs1)C(=O)N2	Sa RN4220 lethal 97, ugtP null kill 97
C/C(=N\NC(=O)COc1ccccc1-c1ccccc1)c1ccccn1	PfHsp40 rescue 618 (no result: Sa RN4220 lethal, ugtP null kill)
Cc1cc(-c2ccc(Cl)cc2)n2nc(N)nc2n1	none
CC(C)c1ccc2[nH]c3c(c2c1)C1CCN2C(=O)CCCC(C3)C12 (stereo not drawn)	none (no result: PfHsp40 rescue, PrP 5UTR inh, BJeLR viability, Yp Topo-I inh)
CCOc1cc(C=O)ccc1O	none (no result: BJeLR viability)
COCCCN1C(=O)C(=O)/C(=C(/O)c2ccccc2)C1c1ccc(N(C)C)cc1 (stereo not drawn)	none
NC(=O)C1CCCNc2c(F)cc([N+](=O)[O-])cc2C(=O)NC(CO)C(=O)NC(Cc2ccc(O)cc2)C(=O)N1 (stereo not drawn)	none (no result: PfHsp40 rescue, PrP 5UTR inh, BJeLR viability, Yp Topo-I inh)
COc1ccc(-c2nnc(NC(=O)c3ccc(S(=O)(=O)N4CCc5ccccc5C4)cc3)o2)cc1	ugtP null kill 99, BJeLR viability 76
CC(C)(C)c1cc(C(=O)NN=Cc2ccc([N+](=O)[O-])s2)n[nH]1	Sa RN4220 lethal 101, ugtP null kill 101 (no result: PfHsp40 rescue, PrP 5UTR inh, BJeLR viability, Yp Topo-I inh)
Cc1cc(CNC(=O)C2CC2C(NP(=O)(c2ccccc2)c2ccccc2)c2ccccc2)nn1C (stereo not drawn)	none (no result: PfHsp40 rescue, PrP 5UTR inh, BJeLR viability, Yp Topo-I inh)
CCCCC(=O)NC(=S)Nc1ccccc1N1CCCCC1	ugtP null kill 84
Cc1c(C(=O)NC(=S)Nc2ccccc2N2CCCC2)cccc1[N+](=O)[O-]	ugtP null kill 96
Cc1cc(OCCn2nc(C(=O)O)c3ccccc3c2=O)ccc1C(C)C	Yp Topo-I inh 83
O=C(NNC(=O)c1cc(Cl)ccc1O)c1ccc(NS(=O)(=O)c2cccs2)cc1	PfHsp40 rescue 351
CCn1c(CNc2ccc(Cl)cc2)nnc1SCc1ccc(Cl)cc1	PfHsp40 rescue 166
O=C(Nc1nnc(-c2ccc3c(c2)CCCC3)o1)c1c(F)cccc1F	none
C[C@H]1c2cccc(O)c2C(O)=C2C(=O)[C@]3(O)C(O)=C(C(N)=O)C(=O)[C@@H](N(C)C)[C@@H]3[C@@H](O)[C@@H]21	none (no result: Sa RN4220 lethal, ugtP null kill)
COc1ccc(-c2csc(NC(=O)c3ccc(S(=O)(=O)N4CCc5ccccc5C4)cc3)n2)cc1	none
CCOc1ccc(NC(=S)NC(=O)c2cnn(CC)c2)c([N+](=O)[O-])c1	ugtP null kill 85
Cc1cc(C)c(S(=O)(=O)N=C2C=C(Sc3ncn[nH]3)C(=O)c3ccccc32)cc1C	none (no result: PfHsp40 rescue, PrP 5UTR inh, BJeLR viability, Yp Topo-I inh)
Oc1ccc(-c2csc(Nc3ncccn3)n2)c(O)c1	none
COC(=O)C(NC(=O)OC1C(=O)c2cc(Br)ccc2OC1c1cccc(OC)c1)C(C)C (stereo not drawn)	none (no result: PfHsp40 rescue, PrP 5UTR inh, BJeLR viability, Yp Topo-I inh)
CCCC=C1CCCOC(C(=O)NCc2cc(C)n(C)n2)(C(F)(F)F)C1 (stereo not drawn)	none (no result: PfHsp40 rescue, PrP 5UTR inh, BJeLR viability, Yp Topo-I inh)
Nc1nonc1C(=O)NCCN=Cc1cc(Cc2ccccc2)cc(Br)c1O	PfHsp40 rescue 702
O=C1c2ccccc2CN1CCNC(=S)NC1CCCCC1	PrP 5UTR inh 68 (no result: BJeLR viability)
Cc1cccc2[nH]c3c(N4CC=C(c5ccc(F)cc5)CC4)ncnc3c12	ugtP null kill 89 (no result: PfHsp40 rescue, PrP 5UTR inh)
